Bioassay records: PubChem BioAssay, National Center for Advancing Translational Sciences (NCATS)
A selection: hits, their analogues and other compounds. The true share with any hit is near 7.3%.
Rab9 prom act: qHTS Assay for Rab9 Promoter Activators. Huh7 Rab9 promoter-luciferase reporter, luminescence, 24 h. Potency, µM (top dose mostly 9.22 µM), most hits filed as activators. hit rate 2.8% among 320,000; note: nearly all actives have a fitted effect of over 60% in size
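Huh7 cells stably carrying Rab9 promoter–luciferase reporter, plated 1500 cells/well, compound added after 2 h and incubated 24 h at 37 °C; luciferase luminescence then read after 10 min with detection reagent.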
NPC1 prom act: qHTS Assay for NPC1 Promoter Activators; AID 485313, 2010; hit rate 2.4% among 320,000; Potency, µM (top dose mostly 9.22 µM), hits mostly activators; Huh7 NPC1 promoter luciferase reporter, 24 h; note: nearly all actives have a fitted effect of over 60% in size
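Stable NPC1-promoter luciferase Huh7 line; cpd (DMSO) 24 h, 37 °C, 5% CO2; Amplite luciferase reagent 10 min RT; luminescence readout. qHTS format.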
SMN2 splice up: qHTS Assay for Enhancers of SMN2 Splice Variant Expression; hit rate 2.8% among 210,000; HEK293 SMN2-luciferase splicing reporter, luminescence, 30-36 h; Potency, µM (doses to about 46.1 µM), actives largely listed as activators; AID 1458, 2008; note: nearly all actives have a fitted effect of over 55% in size
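qHTS luciferase splicing reporter: luminescence rises when SMN2 exon 7 is included in transfected HEK293 cells. Compound exposure lasted 30-36 h at 37C, with 4.5 mM final sodium butyrate as control, followed by a ONE-Glo read.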
KinaseGlo FLuc: Counterscreen for Luciferase (Kinase-Glo TM) Inhibition; Luciferin 4-monooxygenase (Photuris pensylvanica), Q27757; Kinase-Glo luciferase, ATP luminescence, 8 min; Potency, µM (doses to about 38.3 µM), most hits filed as inhibitors; hit rate 0.28% among 200,000; note: nearly all actives have a fitted effect of over 60% in size
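Luminescence was the read-out, taken after 8-minute incubation at ambient temperature. Luciferase turned over luciferin with 10 uM ATP in imidazole pH 7.2 buffer containing KCl, MgCl2, Tween 20 and BSA.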
FLuc modulator: qHTS profiling assay for firefly luciferase inhibitor/activator using purifed enzyme and Km concentrations of substrates (counterscreen for miR-21 project) | purified FLuc, Km substrates, luminescence inhibition | AID 588342, 2011 | Luciferin 4-monooxygenase (Photinus pyralis), P08659 | Potency, µM (doses to about 57.5 µM), actives largely listed as inhibitors | hit rate 6.9% among 360,000; note: nearly all actives have a fitted effect of over 55% in size
Target sequence (P08659 whole entry, looked up): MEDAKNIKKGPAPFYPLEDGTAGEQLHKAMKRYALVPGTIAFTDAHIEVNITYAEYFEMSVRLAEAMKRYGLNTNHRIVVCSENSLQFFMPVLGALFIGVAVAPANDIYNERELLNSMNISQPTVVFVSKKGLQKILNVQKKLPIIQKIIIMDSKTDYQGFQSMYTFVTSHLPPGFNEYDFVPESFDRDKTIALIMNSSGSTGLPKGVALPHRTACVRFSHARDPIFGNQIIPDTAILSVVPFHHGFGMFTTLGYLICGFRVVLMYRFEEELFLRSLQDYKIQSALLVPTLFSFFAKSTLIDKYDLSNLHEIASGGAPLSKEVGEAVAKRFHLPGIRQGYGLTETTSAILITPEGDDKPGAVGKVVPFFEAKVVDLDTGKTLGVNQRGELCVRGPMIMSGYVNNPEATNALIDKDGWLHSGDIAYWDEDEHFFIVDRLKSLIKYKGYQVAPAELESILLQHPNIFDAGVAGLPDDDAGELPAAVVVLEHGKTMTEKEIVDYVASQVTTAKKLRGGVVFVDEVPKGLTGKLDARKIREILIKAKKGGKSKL
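Purified P. pyralis luciferase, 10 nM final, with Km-level 10 uM D-luciferin and 10 uM ATP in 50 mM Tris acetate pH 7.5, 10 mM Mg acetate, 0.01% Tween-20, 0.05% BSA; 6-point qHTS titration about 60 µM downward; luminescence read.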
Numbers stand for hits; n = inactive; u = inconclusive; x = no result shown; [ ] = dose if it differs, or a comment. Calls come from the whole dose curve; as a rule, active = well fitted curve in the direction sought with a large enough effect; inconclusive = small, poorly fitted or top-dose-only effect, or another doubt; inactive = no such curve, though single readings can be large; an effect the other way counts as inactive or inconclusive.

SMILES	Rab9 prom act	NPC1 prom act	SMN2 splice up	KinaseGlo FLuc	FLuc modulator
O=C(CSc1nccn1-c1ccc(Cl)cc1)Nc1nc2ccccc2s1	x	x	x	x	n
CC(=O)Nc1ccc(S(=O)(=O)N/N=C/c2cccnc2)cc1	n	n	x	x	n
COc1ccccc1C(=O)Nc1cccc(SC)c1	n	n	n	n	16.9µM
COc1ccc(CCNC(=O)c2cccs2)cc1OC	n	n	n	n	n
Cc1c(C(=O)N2CCN(C)CC2)oc2c1C(=O)CC(C)(C)C2	n	n	n	n	n
Cc1ccc(C(=O)/C=C2\NCCNC2=O)cc1	0.891µM	1.41µM	2.82µM	n	5.36µM
COc1ccc(S(=O)(=O)N(CC(=O)Nc2cc(C)cc(C)c2)c2ccc(Cl)cc2)cc1	x	x	n	x	n
N/C(=N\OC(=O)c1ccco1)c1cccc(Br)c1	n	n	u	n	6.7µM
O=C(Nc1ccc(N2CCOCC2)cc1)c1cc(-c2ccncc2)nc2ccccc12	n	n	x	x	n
Cc1cc(=O)n2[nH]c(COc3ccccc3)nc2n1	n	n	n	n	u
CCCS(=O)(=O)Nc1cc(-c2cn3cccc(C)c3n2)ccc1C	x	x	n	x	12µM
COc1ccc2nc(NC(=O)c3cc(=O)c4cc(C)cc(C)c4o3)sc2c1	x	x	n	x	n
O=C(NN=C1CCCCCC1)c1c[nH]c2ccccc12	n	n	n	n	12µM
Cc1ccccc1OCC(=O)Nc1cccc(NC(=O)c2ccco2)c1	u	n	n	n	11µM
NC1(C(=O)O)CCc2cc(P(=O)(O)O)ccc21 (centres undefined)	x	x	n	x	x
Cc1cc(=O)[nH]c(SCC(=O)Nc2ccc(S(=O)(=O)N3CCCCC3)cc2)n1	n	n	x	n	u
CC(C)(C)OC(=O)N1CCC(c2c(C(=O)N3CCN(c4ccccn4)CC3)cnn2-c2ccccc2Cl)CC1	x	x	x	x	n
COC(=O)[C@H]1C2CC3c4[nH]c5ccccc5c4CCN3CC2CC[C@@H]1O (some centres undefined)	x	x	n	x	x
Cc1ccc2c(c1)c1c(c(=O)n(-c3ccccc3)c(=O)n1Cc1ccccc1C)n2C	x	x	x	x	n
O=C(NN1C(=O)/C(=C/C=C/c2ccccc2)SC1=S)c1ccncc1	n	n	n	n	13.5µM
CCOCc1ccccc1Nc1ncnc2onc(-c3ccc(Cl)cc3)c12	x	x	n	x	n
COc1cccc(C(=O)Nc2c(C(=O)NC(C)(C)C)oc3ccccc23)c1	x	x	x	x	n
N#CC(=C1CCCC1)c1nc(-c2ccccc2)cs1	u	3.2µM	16µM	n	1.3µM
O=C(COc1ccccc1Cl)NC(=S)Nc1cccc(NC(=O)c2ccccc2Cl)c1	n	n	u	n	u
O=[N+]([O-])c1ccc(S(=O)(=O)Nc2nc(-c3ccccc3)cs2)cc1	n	n	x	x	n
SMILES	Rab9 prom act	NPC1 prom act	SMN2 splice up	KinaseGlo FLuc	FLuc modulator
O=C(Nc1ccc2ccccc2c1)c1cc(F)c(F)cc1Cl	u	2µM	x	x	3.4µM
CCc1ccc(C(=O)c2cn(Cc3ccc(F)cc3)c3cc(OC)c(OC)cc3c2=O)cc1	x	x	n	x	n
COc1ccc(C(=O)Nc2ccc(C(=O)N3CCCCC3)cc2)cc1OC	n	n	x	x	24µM
CCCc1ccc2oc(C(=O)NCc3nnc(C)o3)c(C)c2c1	2.8µM	2µM	x	x	9.5µM
CCOC(=O)C1=C(COC(=O)c2cccc(N(C)C)c2)NC(=O)NC1C (centres undefined)	2.8µM	u	x	x	24µM
COc1ccc(NS(=O)(=O)c2ccc3[nH]c(=O)ccc3c2)cc1OC	x	x	x	x	n
CCOC(=O)c1sc(=NC(=O)c2ccc(F)cc2)n(C)c1C	n	n	x	x	0.67µM
O=[N+]([O-])c1ccccc1N/N=C\c1ccccc1F	2.8µM	u	x	x	u
c1ccc2c(c1)nnn1c3ccccc3nc21	n	1.1µM	n	13µM	4.8µM
CN(C)S(=O)(=O)c1ccc2c(c1)N(CC(=O)N1CCC(C(N)=O)CC1)CCS2	x	x	x	x	n
Cc1c(C)n(CCc2ccccc2)c2ncnc(NCCO)c12	1.8µM	3.5µM	x	x	17µM
O=C(NCCc1ccc2c(c1)OCCO2)c1ccccn1	2µM	2.2µM	x	x	12µM
O=S1(=O)N=C(Nc2cccc(C(F)(F)F)c2)c2ccccc21	x	x	n	x	n
CC(=O)c1ccc(NC(=O)C2(c3ccccc3)CC2(Cl)Cl)cc1 (centres undefined)	u	u	x	x	26.9µM
Cc1cccc(/C=N/NC(=O)c2ccccc2OCc2cccc(Br)c2)n1	n	n	x	x	19µM
O=C(NCc1ccncc1)C(=O)Nc1nccs1	n	n	x	x	n
COc1ccccc1CN(Cc1ccco1)c1cnc(S(C)(=O)=O)nc1C(=O)Nc1ccccc1Cl	x	x	x	x	n
COc1ccc(NC(=O)c2cccc(N3C(=O)c4cccc([N+](=O)[O-])c4C3=O)c2)cc1	n	n	x	x	8.5µM
CCc1cc2c(cc3c(=O)n(CCCC(=O)NCc4ccccc4Cl)nc(CC)n32)s1	x	x	n	x	n
O=C(c1cc[n+]([O-])cc1)N1CCc2c([nH]c3ccccc23)C1c1ccccc1Cl (centres undefined)	n	n	x	n	n
Fc1c(F)c(F)c(CSc2nc3ccccc3[nH]2)c(F)c1F	n	n	n	n	u
Cc1c(C(=O)NCCN(C)C)sc2nc3n(c(=O)c12)CCC3	x	x	x	x	n
Cc1cccc(CNC(=O)c2ccc(Cn3c(=O)c4cccn4c4cccnc43)cc2)c1	x	x	x	x	n
Cc1oc(/N=C/c2ccc(Cl)cc2)c(C#N)c1C	n	n	n	n	11µM
CCOc1ccc(CCNC(=O)COC(=O)c2cc(OC)cc(OC)c2)cc1OCC	n	n	n	n	n
SMILES	Rab9 prom act	NPC1 prom act	SMN2 splice up	KinaseGlo FLuc	FLuc modulator
Oc1ccc(-c2csc(Nc3ccccn3)n2)cc1	3.2µM	2µM	x	x	6.7µM
COc1cccc(C(=O)Nc2c3c(nc4c2CCC4)CCCC3)c1	n	n	n	n	n
CC(=O)NCCNC(=O)CCCc1nnc2n(CC(C)C)c(=O)c3sccc3n12	x	x	x	x	n
O=C(CCSCc1ccccc1F)N1CCN(c2ccccn2)CC1	u	n	u	n	19µM
COc1ccc(-c2cc(=O)n(-c3ccc([N+](=O)[O-])cc3)[nH]2)cc1	n	n	n	n	21µM
COc1ccc(-c2cc(C(=O)NNC(=O)c3csc(N4CCOCC4)n3)c3ccccc3n2)cc1	n	n	x	x	12µM
Cc1ccc2[nH]c(=O)c(CN(C(=O)c3cccc(Cl)c3)C(C)(C)C)cc2c1	x	x	n	x	n
Cc1ccc(NC(=O)c2cc(S(=O)(=O)N3CCC(C)CC3)cn2C)cc1Cl	x	x	x	x	n
CCOc1ccc(-n2nc3cc(C)c(NC(=O)CC)cc3n2)cc1	x	x	n	x	u
CCn1c(=O)sc2cc(NC(=O)c3cccc(OC)c3)ccc21	x	x	n	x	u
O=C(O)c1ccc(CSc2nnc(-c3ccc(Cl)cc3)o2)cc1	n	n	x	x	17µM
O=C(Nc1ccccc1F)c1oc2ccccc2c1NC(=O)C12CC3CC(CC(C3)C1)C2	x	x	n	x	n
CC(=O)Nc1cccc(/C(C)=N/NC(=O)c2cccs2)c1	n	n	u	n	19µM
Cc1cc(Cl)ccc1NC(=O)c1cc2ccccn2n1	x	x	x	x	4.8µM
